Screening results from PubChem.
Cycloheximide cs: counter-screen for Shiga toxin inhibitors: cycloheximide protein synthesis inhibition; cell reporter, cycloheximide protein synthesis inhibition counterscreen; max response, %; hit rate 12% among 300,000; AID 2314; in the data active = max response mostly above about 13%, no sharp cut-off; inactive = mostly below about 14%; note: read at 38.3 µM for the half of the compounds with a filed dose; 0% is about no effect
Pf growth 96h: P. falciparum growth inhibition at 96 hour, primary screen for plastid delayed-death inhibitors; hit rate 6.9% among 320,000; Potency, µM (doses to about 28.7 µM), for inactives: at the top dose activity change, negative = inhibition, actives largely listed as inhibitors; P. falciparum luciferase reporter growth, 96 h; AID 504834; note: potency is the fitted concentration of half-maximal effect; % is set by controls: 0 for no effect and ±100 for the full control effect
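Infected RBCs, 2% Hct / 0.05% parasitemia final; luciferase-reporter P. falciparum; cpd 96 h, 37 C, 5% CO2; luciferase detection reagent; luminescence.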
Shiga inhibitor: blocks Shiga toxin action in Vero cells; Vero cells, Shiga toxin protein synthesis inhibition reporter; inhibition, % at 38.7 µM; hit rate 9.2% among 290,000; AID 2315; in the data active = inhibition mostly above about 28%, no sharp cut-off; inactive = mostly below about 43%; note: 0% is about no effect
FBPA Giardia inh: Giardia lamblia aldolase inhibition; purified Giardia FBPA; Potency, µM (doses to about 59.6 µM), without a hit: top-dose activity, negative = inhibition, most hits filed as inhibitors; hit rate 0.71% among 290,000; note: potency is the fitted concentration of half-maximal effect; % is set by controls: 0 for no effect and ±100 for the full control effect; nearly all actives have a fitted effect of over 55% in size
Target sequence (A8B2U2 whole entry, looked up): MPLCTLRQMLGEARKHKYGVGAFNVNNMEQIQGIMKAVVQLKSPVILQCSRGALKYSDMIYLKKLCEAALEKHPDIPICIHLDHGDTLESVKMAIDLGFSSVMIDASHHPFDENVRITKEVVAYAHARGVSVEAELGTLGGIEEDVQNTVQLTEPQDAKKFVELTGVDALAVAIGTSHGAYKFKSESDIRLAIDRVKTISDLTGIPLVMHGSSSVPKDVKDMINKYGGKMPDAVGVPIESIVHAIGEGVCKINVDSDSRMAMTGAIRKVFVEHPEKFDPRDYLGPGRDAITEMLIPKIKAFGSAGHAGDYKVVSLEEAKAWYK
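Giardia FBPA (40 nM reagent) was preincubated 10 min at RT with compound (up to 57.5 uM final), then substrate plus GAPDH/TPI/NAD/arsenate coupling system with diaphorase/resazurin was added; resorufin fluorescence (525/598 nm) was read after 20 min.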
Pf growth 48h: P. falciparum growth inhibition at 48 hours (one generation); P. falciparum luciferase growth in erythrocytes, 48 h; Potency, µM (doses to about 28.7 µM), for the others: top-dose activity change, negative = inhibition, actives largely listed as inhibitors; hit rate 5.9% among 310,000; AID 504832; note: potency is the fitted concentration of half-maximal effect; % is set by controls: 0 for no effect and ±100 for the full control effect
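Cell-based growth assay: transgenic P. falciparum expressing firefly luciferase, cultured in red cells within RPMI 1640 containing 0.5% w/v Albumax, 24 mM bicarbonate and gentamycin. A drop in luciferase activity indicates inhibition.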
NS1 inh: blocks influenza NS1 protein function; Potency, µM (highest dose often 46.1 µM), without a hit: at the top dose activity, positive = more growth; hit rate 0.4% among 270,000; calls by dose curve; note: potency is the fitted concentration of half-maximal effect; actives are rising curves; nearly all actives have a fitted effect of over 50% in size
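Recovery from NS1-induced slow growth read by OD600 in budding yeast switched to galactose assay medium (pH 6.0, -URA) at 1:100 dilution. Compound 23 nl per well; the matching strain lacking NS1 serves as control.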
Active calls of the source: *; ? = inconclusive; . = no result given; [ ] = dose if it differs, or a comment. Compounds with a hit are over-represented: about 21% of the library has one in this group of screens. Unless noted, calls come from the whole dose curve; as a rule, active = well fitted curve in the direction sought with a large enough effect; inconclusive = small, poorly fitted or top-dose-only effect, or another doubt; inactive = no such curve, though single readings can be large; an effect the other way counts as inactive or inconclusive.

SMILES | Cycloheximide cs | Pf growth 96h | Shiga inhibitor | FBPA Giardia inh | Pf growth 48h | NS1 inh
COc1ccc(NC(=O)c2sc3nc(N4CCOCC4)c4c(c3c2N)CC(C)(C)OC4)c(OC)c1 | -1.9 | 1.65µM* | 4.6 | . | ? | 3.0%
CCC(=O)Nc1ccc2c(c1)nc1n2CCSC1 | 13.6 | 11.8% | -2.3 | -11.4% | 20.8% | 1.1%
NS(=O)(=O)c1ccc2nc(-c3ccccc3)c(-c3ccccc3)nc2c1 | -1.9 | 26.5% | 1.9 | 8.6% | 9.4% | -5.6%
Cc1cc2oc(C(=O)Nc3nonc3C)c(C)c2cc1C | 56.7* | ? | 165.1* | . | 124.0% | 2.6%
C#Cc1cccc2c1c(C(=O)c1ccc(Cn3c(C)nc4cnccc43)c(F)c1)cn2C(=O)N(C)C | -0.9 | . | -1.5 | -8.1% | . | .
Cc1c(-c2cccc(NC(=O)c3cccs3)c2)nc2ncccn12 | 11.4 | ? | -4.4 | -6.9% | ? | -3.6%
S=C(NCCc1ccccn1)Nc1ccc(Cl)cc1Cl | 14.3* | 25.7% | 41.9 | -10.7% | 1.2% | -1.6%
CN1CCC(=O)N([C@H](CN=[N+]=[N-])Cc2ccccc2)CC1 | -1.3 | 55.1% | -10.4 | 1.4% | -5.8% | 7.5%
CCc1nc2ccccc2c(NC(=O)CN2CC(C)CC(C)C2)c1C (stereo unspecified) | -3.8 | 9.28µM* | -11.0 | 13.0% | -20.8% | 11.3%
COc1ccc(C(CNC(=O)c2cc(C)on2)N(C)C)cc1 (stereo unspecified) | -3.0 | 2.4% | 12.5 | -7.7% | 10.1% | 2.2%
CC1CCCN(CC(=O)Nc2ccc(S(=O)(=O)N3CCCCC3)cc2)C1 (stereo unspecified) | -1.7 | 9.28µM* | -5.0 | 1.7% | ? | 15.4%
Cc1cccc(CN2CCCC(C(=O)Nc3ccc(-c4cscn4)cc3)C2)c1 (stereo unspecified) | 11.7 | 9.28µM* | -7.1 | . | ? | -1.9%
Nc1ccc(C(=O)c2cccs2)cc1 | 11.4 | 18.4% | 35.7 | 1.0% | 42.9% | -3.4%
CCCCn1nnc(NC(=S)NC(=O)c2cccs2)n1 | 28.0* | ? | 114.8* | ? | 65.3% | -7.2%
COc1cccc(-n2c(SCc3c(C)noc3C)nnc2-c2cccc(S(=O)(=O)N(C)C)c2)c1 | -2.1 | ? | -15.9 | 13.2% | 11.7µM* | 0.0%
CCCCOc1ccc(/C=C/C(=O)OCC(=O)N2CC(=O)Nc3ccccc32)cc1OCC | 9.9 | ? | 5.2 | -5.4% | 10.4µM* | 7.2%
O=C(O)CCCC(=O)N1CCOCCOCCOCCOCC1 | -6.9 | 29.3% | -6.0 | -0.3% | 32.4% | 3.7%
Nc1ccc(C(=O)OCC(=O)N2CCOCC2)cc1[N+](=O)[O-] | 30.9* | 130.3% | 56.9* | 7.9% | 114.9% | 0.8%
CN(C)CCN(C(=O)c1cccc(N2C(=O)CCC2=O)c1)c1nc2ccc(Br)cc2s1 | 13.0* | 5.8% | 35.2 | -11.9% | -26.9% | 4.4%
Cc1ccccc1/C=C/C(=O)N1CCOCC1 | 30.8* | 31.3% | 66.3* | 3.6% | 75.6% | 0.6%
Nc1nc2sc3c(c2c(=O)s1)CCCC3 | 35.4* | 0.0% | 62.7 | -3.8% | 64.7% | -42.8%
Cn1cc(C2N3CC4(C)CN2CC(C)(C3)C4=O)c2ccccc21 (stereo unspecified) | 1.1 | 21.1% | -5.7 | 6.5% | 18.2% | -4.8%
CCCCCCCCCCCCCCCC[N+](C)(C)CCN(Cc1ccc(OC)cc1)c1ncccn1 | . | 1.85µM* | . | 2.8%[21.7 µM] | 3.7µM* | .
Cc1cc(C)nc(N2CCC(C(=O)NNC(=O)Cc3ccccc3)CC2)n1 | -2.5 | -7.1% | -2.1 | 1.0% | -0.9% | -58.6%
Cn1nnnc1NC(=O)c1ccccc1Cl | -2.0 | 52.8% | -15.7 | ? | 2.3% | 13.5%
SMILES | Cycloheximide cs | Pf growth 96h | Shiga inhibitor | FBPA Giardia inh | Pf growth 48h | NS1 inh
CCS(=O)(=O)N1CCCC(c2nc(-c3cccc(OC)c3)no2)C1 (stereo unspecified) | 42.0* | -26.2% | 103.7* | 0.5% | 112.1% | -14.7%
COc1ccc(C(c2nnnn2Cc2ccccc2)N2CCN(c3nc4ccccc4s3)CC2)cc1 (stereo unspecified) | -3.3 | . | -8.2 | -2.6% | 5.22µM* | 12.0%
Cc1ccc(/C=N/N2CCN(c3ccc(Cl)cc3)CC2)o1 | -2.8 | 77.8% | 7.3 | 1.8% | -1.7% | 10.5%
O=C(COc1ccccc1)N=C1SC2CS(=O)(=O)CC2N1c1ccccc1F (stereo unspecified) | -1.8 | 35.9% | -5.5 | 10.4% | 28.8% | -3.2%
CN1Cc2c(N3CCOCC3)nc3sc(C(=O)c4ccc(Br)cc4)c(N)c3c2CC1(C)C | -2.0 | 9.28µM* | -18.5 | -17.2% | 4.15µM* | 0.6%
COc1ccc(CNC(=O)CN(c2ccc(C)cc2)S(=O)(=O)c2c(C)nn(C)c2C)cc1 | -2.6 | ? | -10.2 | -0.8% | ? | -16.4%
O=C(CCN1C(=O)C2C3CCC(C3)C2C1=O)Nc1cccc(Cl)c1 (stereo unspecified) | 18.0 | 31.5% | 21.3 | 3.7% | 4.5% | -12.4%
CCn1ccnc1CNC(=O)C1CCC(=O)N(Cc2cccc(C(F)(F)F)c2)C1 (stereo unspecified) | -2.8 | -92.4% | -5.5 | -7.1% | 6.0% | 0.7%
COc1cccc(C2=CC(c3ccccc3)n3nnnc3N2)c1 (stereo unspecified) | 0.6 | 13.3% | 2.7 | -15.7% | 51.2% | -13.8%
CN1CCN(C(=O)c2cc3sc4ccccc4c3s2)CC1 | 38.7* | 397.9% | 49.2 | 2.0% | 164.7% | -0.5%
Cc1ccc(C(=O)NCCc2nnc3ccc(SCC(=O)N4CCCCC4)nn23)cc1 | 16.0 | ? | 16.5 | . | 3.1% | 3.5%
COC(=O)[C@@]1(Cc2ccc(OC)cc2)[C@H]2c3cc(C(=O)N4CCCC4)n(Cc4cc(F)cc5c4OCOC5)c3C[C@H]2CN1C(=O)c1ccccc1 | . | . | . | -5.0% | . | .
Cc1cc(C)n(CCN(C)C(=O)CCc2nnc(CCC3CCCCC3)o2)n1 | 37.6* | 21.8% | 91.0* | -2.3% | -13.7% | 1.2%
C=CCNC(=O)C1CCN(c2nc(C)cc(-c3ccccc3)n2)CC1 | 35.6* | -21.4%[5.75 µM] | 131.6* | 1.0% | ? | -37.7%
CCc1nnc(NC(=O)c2cccc(S(=O)(=O)N3CCc4ccccc43)c2)s1 | -4.2 | . | -4.5 | 7.3% | 4.7% | 2.2%
COc1cc(C(=O)NCCCN2CCCC2=O)cc(Br)c1OCc1ccccc1 | . | ? | . | . | 9.28µM* | .
Cc1ccc(NC(=O)c2ccc3ncsc3c2)cc1S(=O)(=O)N(C)C | 69.5* | 244.8% | 146.4* | -8.8% | 121.2% | 2.3%
CO[C@@H]1[C@@H](OC2OC(C)C(OC3CC(C)(O)C(OC(=O)CC(C)C)C(C)O3)C(N(C)C)C2O)[C@@H](CC=O)C[C@@H](C)C(=O)/C=C\C2O[C@H]2C[C@@H](C)OC(=O)C[C@H]1OC(C)=O (stereo partly specified) | . | 0.757µM* | . | . | 6.75µM* | .
O=C(N/N=C/c1ccc(Cl)cc1)C1CC12CCC2 (stereo unspecified) | 52.7* | 43.9% | 132.5* | -1.1% | 122.0% | .
CCCOC(=O)C1=C(C)N(C)C(=O)NC1c1cc2c(cc1[N+](=O)[O-])OCO2 (stereo unspecified) | -0.9 | ? | -3.0 | ? | -4.8% | .
CN(C)CCNc1oc(-c2cccc(Cl)c2)nc1C#N | -2.9 | 19.6% | -4.7 | -3.0% | . | 1.2%
CCCCOc1ccc(C(=O)Nc2cccc(C)n2)cc1 | 43.2* | 29.1% | 73.6* | -1.5% | -8.1% | -107.7%
Cc1cc(C(=O)NCc2ccccc2F)cs1 | 16.1* | 6.3% | 33.8 | 3.6% | 41.5% | -3.9%
Cc1ccc(C(C)C)c(OCC(=O)Nc2ccc3c(c2)nc(CCN2CCCCC2)n3C)c1 | -13.2 | -18.5% | -21.0 | -12.4% | ? | -6.8%
CCC(C)Nc1nc(OCC(F)(F)F)nc(OCC(F)(F)F)n1 (stereo unspecified) | -2.0 | . | -11.0 | 0.8% | 33.5% | -3.5%
